Experimental data reported in PubChem BioAssay (NCI).
The panel holds about 83,000 compounds, 20% with a hit somewhere; the sample as a whole holds those more often.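 48-hour exposure, single concentration, 96-well plates; percent growth endpoint where 0 means no net growth. Active: below 10.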 A number with no mark means an inactive call. Active and inactive are the calls of the source.

What was measured:
Assay in all cases: NCI-60 one-dose screen, 48 h (100 = growth as untreated, 0 = no growth, -100 = all killed)
DU-145 prostate = details: 10 µM unless noted
K-562 leukemia = details: 10 µM unless noted
MALME-3M melanoma = details: 10 µM unless noted
RXF 393 renal = details: 10 µM unless noted
SF-268 CNS = details: 10 µM unless noted
SF-295 CNS = details: 10 µM unless noted
SF-539 CNS = details: 10 µM unless noted
UACC-257 melanoma = details: 10 µM unless noted
M14 melanoma = details: 10 µM unless noted
HCT-15 colon = details: 10 µM unless noted
HT29 colon = details: 10 µM unless noted
SNB-75 CNS = details: 10 µM unless noted
SNB-19 CNS = details: 10 µM unless noted
U251 CNS = details: 10 µM unless noted
PC-3 prostate = details: 10 µM unless noted
SK-MEL-5 melanoma = details: 10 µM unless noted
UACC-62 melanoma = details: 10 µM unless noted
SK-MEL-28 melanoma = details: 10 µM unless noted
LOX IMVI melanoma = details: 10 µM
MDA-MB-231 breast = details: 10 µM unless noted

| SMILES | growth (DU-145 prostate) [%] | growth (K-562 leukemia) | growth (MALME-3M melanoma) [%] | growth (RXF 393 renal) | growth (SF-268 CNS) [%] | growth (SF-295 CNS) [%] | growth (SF-539 CNS) | growth (UACC-257 melanoma) [%] | growth (M14 melanoma) | growth (HCT-15 colon) | growth (HT29 colon) | growth (SNB-75 CNS) | growth (SNB-19 CNS) [%] | growth (U251 CNS) | growth (PC-3 prostate) [%] | growth (SK-MEL-5 melanoma) | growth (UACC-62 melanoma) | growth (SK-MEL-28 melanoma) [%] | growth (LOX IMVI melanoma) | growth (MDA-MB-231 breast) [%] |
| --- | --- | --- | --- | --- | --- | --- | --- | --- | --- | --- | --- | --- | --- | --- | --- | --- | --- | --- | --- | --- |
| Cn1c(=O)[nH]c2ccccc2c1=O | 104 | 103% | 100 | 102% | 107 | 94.4 | 98.8% | 102 | 107% | 101% | 98.4% | 91% | 94.3 | 93.6% | 130 | 101% | 102% | 117 | – | – |
| Cc1[nH]nc(C(N)=O)c1[N+](=O)[O-] | 103 | 126% | 94 | 86.9% | 99.4 | 99 | 93.3% | 93.7 | 90.4% | 95.2% | 108% | 99.6% | 93.2 | 103% | 100 | 91.2% | 90.3% | 93.2 | 97.2% | – |
| CSc1nc2[nH]ncc2c(=O)[nH]1 | 104 | 113% | 101 | 92.6% | 95.2 | 96.2 | 96% | 109 | 92.1% | 99.7% | 107% | 103% | 103 | 103% | 107 | 92.8% | 107% | 106 | 97.2% | – |
| N#C/C(=C\NC(=S)N=Nc1c(O)[nH]c2ccccc12)c1nc2ccccc2s1 | 113 | 101% | – | 101% | 102 | 107 | 103% | 94.9 | 101% | 101% | 106% | 85.1% | 104 | 92.5% | 86.1 | 94.9% | 94.3% | 112 | 96.6% | 87.9 |
| CC(=O)c1cccc(O)c1 | 105 | 103% | – | 112% | 97.1 | 101 | 98% | 99.3 | 99.6% | 101% | 92.1% | 91.4% | 108 | 97.2% | 106 | 100% | 109% | 109 | 94.6% | 104 |
| COc1ccc(Br)c(C=O)c1 | 88.1 | 11.6% | 66.2 | 80.1% | 60.8 | 65.7 | 30.5% | 79.7 | 46.1% | 26.8% | 76.3% | 54.8% | 74.8 | 39.1% | 71.7 | 81.8% | 63.8% | 86 | – | – |
| O=S(=O)(c1ccc(NC(=S)NCc2cccnc2)cc1)N1CCCCC1 | 46.9 | 33% | 90.3 | – | 72.6 | – | 31.9% | 101 | 39.7% | 57.2% | 55.2% | 78.4% | 60.6 | – | 25.3 | 74.2% | 93.7% | 92.6 | 56.5% | 95.1 |
| NC(=O)NCCO | 110 | 99.2% | 97.4 | 102% | 101 | 95.6 | 103% | 97.8 | 107% | 109% | 100% | 105% | 104 | 92.5% | 94.5 | 98% | 95.5% | 113 | 97.7% | – |
| COC(=O)c1cccc([N+](=O)[O-])c1 | 105 | 120% | 102 | 108% | 102 | 105 | 98.5% | 95.5 | 105% | 105% | 101% | 120% | 98.6 | 97.4% | 97.4 | 98.9% | 98.7% | 102 | 100% | – |
| CC(C)C(C)(C)C(=O)C(C)(C)C(C)(C)C | 107 | 96.8% | 92.6 | 104% | 102 | 95.8 | 98.8% | 92.6 | 114% | 96.9% | 98.1% | 109% | 102 | 92.9% | 98.8 | 101% | 102% | 104 | 93.3% | – |
| Nc1nnc2cc(F)ccc2n1 | 102 | 97.2% | 107 | – | 99.6 | – | 107% | 110 | 99.3% | 99.4% | 111% | 75.1% | 99.2 | 110% | 96.6 | 114% | 105% | 108 | 96.3% | 102 |
| CNc1ccccc1C(N)=O | 107 | 108% | 97.9 | 98.1% | 100 | 95.5 | 97.6% | 98.4 | 96.2% | 101% | 103% | 91.8% | 94.8 | 92.8% | 116 | 101% | 93.8% | 107 | – | – |
| C=C(c1ccc(N(C)C)cc1)c1ccc(N(C)C)cc1 | 20.3 | 5.61% (active) | 20.6 | -11% (active) | 31.2 | 21 | -44.9% (active) | 52.3 | -47.2% (active) | 6.8% (active) | -31.6% (active) | -14.5% (active) | 20.6 | 3.57% (active) | 25.7 | -0.97% (active) | -8.67% (active) | 31.5 | – | – |
| CC(C)N1CC(=O)N2CSCC2C1=O (stereo unspecified) | 107 | 104% | – | 104% | 106 | 105 | 97.6% | 108 | 104% | 105% | 119% | 99.3% | 121 | 105% | 101 | 104% | 104% | 111 | 98.9% | 120 |
| Clc1cccc(Cl)c1C1CSc2ccccc2N=C1c1ccccc1 (stereo unspecified) | 59.6 | 4.38% (active) | 110 | – | 73.4 | – | 101% | 51.4 | 86.6% | 54.7% | 26.8% | 64.9% | 97.4 | – | 55 | 86.8% | 68.9% | 90.4 | -4.86% (active) | 70.5 |
| COC1OC(C(O)C(O)CO)C(O)C(O)C1O (stereo unspecified) | 118 | 104% | 101 | 98% | 103 | 100 | 97.5% | 95.6 | 97.4% | 99.1% | 100% | 95.6% | 105 | 98.9% | 95.6 | 107% | 102% | 101 | 102% | – |
| Nc1cc2c(cc1Cl)C(=O)c1ccccc1C2=O | 67.7 | 72.4% | 64.7 | 72.2% | 44.5 | 35.4 | -82% (active) | 89.8 | 85.3% | 70.6% | 83.8% | 30.9% | 36.2 | -34.1% (active) | 72.5 | 91.9% | 73.2% | 101 | – | – |
| O=C1C=CC(=O)C2=C1CCCC2 | 101 | 46.3% | 91.9 | 103% | 93.7 | 104 | 104% | 95.6 | 96.4% | 92.4% | 109% | 80.2% | 92.7 | 95.5% | 82.7 | 97.5% | 85.5% | 108 | – | – |
